# Test results published in PubChem BioAssay AID1259349 (Broad Institute, 2017).
# Values joined by “and” are separate entries in the source; they are usually repeats but may differ in a detail not shown here. Equal values may be shown once. Out of some 17,000 compounds screened, about 1,100 (6.5%) were called active. The sample holds actives, similar compounds and a random draw of the others, so the mix is not that of the screen.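 How the source made its calls: active means z-score of -3 or lower, meaning strong loss of probe binding signal; inactive means the rest.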 More than one record can exist for a structure, and the calls need not agree.
# Target: Insulin-degrading enzyme (Homo sapiens) (UniProt P14735)
# Sequence (P14735 42-1019 limits assumed): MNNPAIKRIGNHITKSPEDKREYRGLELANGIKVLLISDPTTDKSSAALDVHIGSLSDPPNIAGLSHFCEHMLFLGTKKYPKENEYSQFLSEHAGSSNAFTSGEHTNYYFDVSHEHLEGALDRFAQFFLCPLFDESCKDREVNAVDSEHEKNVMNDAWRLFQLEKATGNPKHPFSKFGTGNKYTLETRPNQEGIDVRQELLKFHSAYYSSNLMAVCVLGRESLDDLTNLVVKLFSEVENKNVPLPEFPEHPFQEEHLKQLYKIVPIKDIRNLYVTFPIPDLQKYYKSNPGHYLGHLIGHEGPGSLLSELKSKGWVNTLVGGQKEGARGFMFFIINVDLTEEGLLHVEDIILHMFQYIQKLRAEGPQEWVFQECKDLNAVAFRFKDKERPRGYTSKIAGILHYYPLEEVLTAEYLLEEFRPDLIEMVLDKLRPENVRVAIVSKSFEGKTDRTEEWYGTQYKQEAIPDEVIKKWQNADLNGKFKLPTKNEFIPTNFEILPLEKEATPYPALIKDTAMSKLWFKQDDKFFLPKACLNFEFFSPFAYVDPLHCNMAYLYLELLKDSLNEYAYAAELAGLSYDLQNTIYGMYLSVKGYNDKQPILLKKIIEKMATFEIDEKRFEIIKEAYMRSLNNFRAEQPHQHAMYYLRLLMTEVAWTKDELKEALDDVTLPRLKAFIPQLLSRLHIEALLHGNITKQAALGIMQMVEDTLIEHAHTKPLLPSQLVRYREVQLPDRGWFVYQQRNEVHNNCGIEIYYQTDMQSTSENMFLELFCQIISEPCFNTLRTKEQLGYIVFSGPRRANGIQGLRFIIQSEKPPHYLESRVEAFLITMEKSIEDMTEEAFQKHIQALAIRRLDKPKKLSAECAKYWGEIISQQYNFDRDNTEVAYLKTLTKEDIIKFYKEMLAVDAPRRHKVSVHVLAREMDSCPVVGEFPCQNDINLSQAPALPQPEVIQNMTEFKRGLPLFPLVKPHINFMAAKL
# Experiment: displacers of FL-6b probe from IDE – biochemical, fluorescence anisotropy, probe displacement, primary screen (AID 1259349);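 further: His-tagged human IDE residues 42-1019 made in E. coli with 30 nM FL-6b probe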
# Conditions: purified IDE, FL-6b probe fluorescence polarization; at 20 µM; stronger effect = lower value
row,Structure (SMILES),z-score
1,N#C[C@H]1[C@H](c2ccccc2-c2ccc(F)cc2)[C@H](CO)N1C(=O)Cc1ccncc1,2.04 (inactive)
2,CC(C)NC(=O)N1[C@H](C#N)[C@@H](c2ccc(-c3ccc(F)cc3)cc2)[C@H]1CO,2.54 (inactive)
3,COc1ccc(-c2ccc(C3[C@@H]4CN(S(=O)(=O)c5cn(C)cn5)C[C@H]3N4)cc2)cc1 (some centres not stated),2.29 (inactive)
4,COCC#Cc1ccc([C@@H]2[C@H]3CN(C(=O)C4CCOCC4)CC(=O)N3[C@H]2CO)cc1,2.55 (inactive)
5,COCC(=O)N1[C@H](CO)[C@@H](c2ccc(C#Cc3ccccc3F)cc2)[C@@H]1C#N,-3.16 (active)
6,COc1cccc(C#Cc2ccc([C@H]3[C@@H](CO)N(C(=O)c4ccccn4)[C@H]3C#N)cc2)c1,0.995 (inactive)
7,N#C[C@@H]1[C@H](c2ccc(C#Cc3ccccc3F)cc2)[C@H](CO)N1C(=O)C1CCCCC1,-0.57 (inactive)
8,O=C(Nc1ccc(C(F)(F)F)cc1)N1[C@@H]2CNC[C@H]1C2c1ccc(-c2ccncc2)cc1 (some centres not stated),3.1 (inactive) and 5.44 (inactive)
9,CO[C@@H]1CC[C@@H]2CCOc3ccc(C#N)cc3C(=O)N(C)[C@H](C)C(=O)N(C)C[C@@H]1O2,2.26 (inactive)
10,CCCNC(=O)N1[C@@H]2CNC[C@H]1C2c1ccc(-c2cccc(C)c2)cc1 (some centres not stated),0.449 (inactive) and -6.06 (active)
11,O=C(c1cnccn1)N1CC(=O)N2[C@H](C1)[C@@H](c1ccc(C#CC3CCCCC3)cc1)[C@@H]2CO,4.43 (inactive)
12,CN(C)CC(=O)N1[C@H](C#N)[C@H](c2ccccc2-c2cccc(C(=O)N(C)C)c2)[C@@H]1CO,4.1 (inactive)
13,OC[C@H]1[C@@H](c2ccc(C#Cc3ccccc3F)cc2)[C@H]2CN(CC3CCOCC3)CCCCN21,0.86 (inactive)
14,N#C[C@@H]1[C@@H](c2ccc(-c3ccccc3)cc2)[C@@H](CO)N1C(=O)Cc1ccccc1,1.8 (inactive)
15,CCC(=O)N1[C@@H](CO)[C@H](c2ccc(-c3cccc(F)c3)cc2)[C@@H]1CNC(C)=O,2.2 (inactive)
16,O=C1CNC[C@H]2[C@@H](c3ccc(C4=CCCC4)cc3)[C@@H](CO)N12,1.84 (inactive)
17,COc1ccc(-c2ccc([C@H]3[C@H]4CN(C(=O)c5ccc6c(c5)OCO6)CCCCN4[C@H]3CO)cc2)cc1,0.126 (inactive)
18,N#C[C@H]1[C@@H](c2ccccc2-c2ccccc2F)[C@@H](CO)N1C(=O)C1CCC1,-0.535 (inactive)
19,O=C(c1ccncc1)N1CC(=O)N2[C@H](CO)[C@H](c3ccc(-c4ccccc4F)cc3)[C@@H]2C1,0.944 (inactive)
20,OC[C@@H]1[C@H](c2ccc(C#Cc3ccccc3)cc2)[C@@H]2CN(Cc3cncnc3)CCCCN12,-3.14 (active)
21,C/C=C/c1ccc([C@H]2[C@@H](CNC(=O)NC(C)C)N(C(=O)C3CCC3)[C@H]2CO)cc1,1.01 (inactive)

row,Structure (SMILES),z-score
1,COc1cccc(S(=O)(=O)Nc2ccc3c(c2)[C@@H]2C[C@@H](CC(=O)NC4CCCCC4)O[C@H](CO)[C@@H]2O3)c1,-0.362 (inactive)
2,CCC(=O)N1CCCCN2[C@H](C1)[C@@H](c1ccc(/C=C/c3ccccc3)cc1)[C@@H]2CO,-7.21 (active)
3,COCCN(C[C@H]1[C@H](c2ccccc2)[C@@H](CO)N1C(C)=O)C(=O)c1cccnc1,-0.97 (inactive)
4,O=C(C1CCC1)N1CCCCN2[C@H](CO)[C@H](c3ccc(-c4ccncc4)cc3)[C@@H]2C1,-0.182 (inactive)
5,COc1cccc(-c2ccc([C@@H]3[C@@H](CO)N(C(=O)c4ccccn4)[C@H]3C#N)cc2)c1,-6.41 (active)
6,CCC(=O)N(C)C[C@H]1[C@H](c2ccc(C3=CCCCC3)cc2)[C@@H](CO)N1C(C)=O,3.35 (inactive)
7,CCC(=O)N1CC[C@H]2[C@@H]1c1cc(-c3ccc(C#N)cc3)ccc1N(C)[C@H]2CO,-0.903 (inactive)
8,CCC(=O)N1CCCCN2[C@H](C1)[C@@H](c1ccc(-c3ccc(F)cc3)cc1)[C@@H]2CO,1.91 (inactive)
9,COc1ccccc1-c1ccc2c(c1)O[C@@H](CN(C)CC1CCOCC1)[C@H](C)CN([C@@H](C)CO)S2(=O)=O,-0.56 (inactive)
10,O=S(=O)(Cc1ccccc1)N1CCCCN2[C@@H](CO)[C@H](c3ccc(-c4ccccc4)cc3)[C@@H]2C1,2.58 (inactive)
11,COc1ccc(C#Cc2ccc([C@@H]3[C@@H](CO)N4C(=O)CN(C(=O)c5ccc(F)cc5)C[C@@H]34)cc2)cc1,0.452 (inactive)
12,CS(=O)(=O)Nc1ccc2c(c1)[C@@H]1C[C@H](CC(=O)NCc3cc(F)ccc3F)O[C@@H](CO)[C@@H]1O2,-0.994 (inactive)
13,COc1ccccc1NC(=O)N1CC(=O)N2[C@H](C1)[C@H](c1ccc(C#Cc3ccccc3)cc1)[C@@H]2CO,-3.53 (active)
14,O=S(=O)(c1ccccc1F)N1[C@@H]2CNC[C@H]1C2c1ccc(-c2cncnc2)cc1 (some centres not stated),2.04 (inactive)
15,N#C[C@H]1[C@H](c2ccccc2)[C@@H](CO)N1C(=O)c1cccnc1,1.75 (inactive)
16,CO[C@@H]1CN(C)C(=O)c2cc(NS(=O)(=O)c3cccc(Cl)c3)ccc2OC[C@@H](C)NC[C@@H]1C,-0.0121 (inactive)
17,N#Cc1cccc(-c2ccc(C3[C@H]4CNC[C@@H]3N4Cc3cncnc3)cc2)c1 (some centres not stated),1.3 (inactive)
18,Cc1ccccc1-c1ccc([C@H]2[C@@H](CO)N3C(=O)CN(C(=O)c4ccncc4)C[C@H]23)cc1,-10 (active)
19,N#C[C@@H]1[C@H](c2ccccc2-c2ccccc2F)[C@@H](CO)N1C(=O)C1CCOCC1,3.52 (inactive)
20,O=C(Nc1cccc(F)c1)N1CC(=O)N2[C@H](C1)[C@H](c1ccc(-c3ccccc3F)cc1)[C@@H]2CO,0.741 (inactive)
21,CCCNC(=O)N1CC(=O)N2[C@H](CO)[C@@H](c3ccc(-c4ccc(F)cc4)cc3)[C@H]2C1,-0.254 (inactive)
